# About 79,000 compounds went through this panel and 15% of them were active in at least one assay; those are over-represented in the sample as a whole. Unmarked numbers belong to inactive results. Active and inactive are the calls of the source. No stated cut-off is given here; in the data, active means growth inhibition above about 70%; inactive means the rest.
# Legend:
# [1] = NCI Yeast Anticancer Drug Screen. Data for the rad50 strain (AID 155);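 further: 0% = growth of vehicle-only cultures of the same strain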; details: S. cerevisiae rad50 strain growth inhibition, active compounds read high
# Procedure, shortened: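 A DNA repair-deficient yeast mutant serves as the test organism; compound-induced growth inhibition is calculated against vehicle-treated cells.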
# [2] = NCI Yeast Anticancer Drug Screen. Data for the mec2-1 strain (AID 157); details: S. cerevisiae mec2-1 strain, active compounds read high
# Procedure, shortened: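 Readout is yeast growth inhibition, normalised to vehicle-treated controls, in the mec2-1 strain exposed to compound.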
# [3] = NCI Yeast Anticancer Drug Screen. Data for the sgs1 mgt1 strain (AID 161);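 further: 0% = growth of cultures given vehicle only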; details: S. cerevisiae sgs1 mgt1 strain, active compounds read high
# Procedure, shortened: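 Percent growth inhibition was derived by comparing compound-exposed mutant yeast with vehicle-exposed cultures. The strain carries alterations in DNA damage repair.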
# [4] = NCI Yeast Anticancer Drug Screen. Data for the cln2 rad14 strain (AID 165);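 further: 0% = growth equal to vehicle treated cultures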; details: S. cerevisiae cln2 rad14 strain, active compounds read high
# Procedure, shortened: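 Relative to vehicle controls, growth inhibition of compound-treated cln2 rad14 yeast was recorded.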
# [5] = NCI Yeast Anticancer Drug Screen. Data for the bub3 strain (AID 167); details: S. cerevisiae bub3 mutant strain, active compounds read high
# Procedure, shortened: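 Inhibition values come from growth of compound-treated mutant yeast normalised to vehicle-treated controls.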
# [6] = NCI Yeast Anticancer Drug Screen. Data for the mlh1 rad18 strain (AID 175); details: S. cerevisiae mlh1 rad18 strain growth inhibition, active compounds read high
# Procedure, shortened: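 Test agents were incubated with a yeast strain of defined genotype (DNA damage repair defect). Inhibition of growth was derived by comparison with vehicle-exposed cultures.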
# [7] = at 5.0 µM (retest, dose inferred, filed as 0.5)
# [8] = at 50.0 µM (retest, dose inferred, filed as 5.0)
SMILES,"growth inhibition [1, 7]","growth inhibition [1, 8]",growth inhibition ([1]; at 50.0 µM),"growth inhibition [2, 7]","growth inhibition [2, 8]",growth inhibition ([2]; at 50.0 µM),"growth inhibition [3, 7]","growth inhibition [3, 8]",growth inhibition ([3]; at 50.0 µM),"growth inhibition [4, 7]","growth inhibition [4, 8]",growth inhibition ([4]; at 50.0 µM),"growth inhibition [5, 7]","growth inhibition [5, 8]",growth inhibition ([5]; at 50.0 µM),"growth inhibition [6, 7]","growth inhibition [6, 8]",growth inhibition ([6]; at 50.0 µM)
COc1ccccc1CN1CCCN(Cc2ccccc2OC)C1c1cc(Cl)cc(Cl)c1O,16%,93% (active),69.2%,11%,100% (active),15.3%,19%,99% (active),97.5% (active),-2%,97% (active),6.2%,4%,98% (active),9.3%,52%,99% (active),78.6% (active)
COc1ccc(C(C)(C)c2cc3c(cc2OCCO)OCO3)cc1,-1%,82% (active),89.8% (active),1%,90% (active),92.2% (active),4%,92% (active),97% (active),0%,70% (active),60.1%,13%,90% (active),90.2% (active),1%,94% (active),93.3% (active)
N#C/C(=C1C=C/C(=N/O)c2ccccc2/1)c1ccc(Cl)cc1,11%,17%,56%,-6%,26%,77.3% (active),1%,1%,60.8%,-1%,6%,41.1%,-4%,61%,34.5%,-9%,28%,72.6% (active)
N#CC1Sc2ccccc2N1C(=O)c1ccccc1 (centres undefined),-2%,3%,96.6% (active),-15%,-6%,91% (active),-2%,-19%,93% (active),-12%,-19%,78% (active),-10%,4%,84.2% (active),-12%,-5%,98% (active)
CN(C)c1ccccc1CCCCCCc1ccccc1N(C)C,54%,59%,84% (active),55%,57%,74.7% (active),76% (active),72% (active),87.8% (active),79% (active),82% (active),85.2% (active),67%,50%,80.5% (active),38%,43%,76.3% (active)
O=C1C=CC(=O)c2c(O)c(N3CCC[C@@H]3CO)c(Cl)c(O)c21,20%,65%,30.1%,30%,64%,41.5%,25%,52%,51.2%,19%,36%,30.2%,21%,29%,72.2% (active),26%,71% (active),4.25%
CCOc1ccccc1/C=N/Nc1nnc(N/N=C/c2ccccc2OCC)c2ccccc12,0%,42%,44%,9%,64%,48.8%,-24%,38%,41.5%,-10%,58%,45.2%,-4%,54%,44.2%,7%,80% (active),43.9%
Nc1c(/C=C/c2cc3ccc(C4=NCCN4)cc3[nH]2)[nH]c2cc(C3=NCCN3)ccc12,78% (active),97% (active),89.3% (active),41%,96% (active),89% (active),36%,94% (active),89.2% (active),47%,94% (active),89.5% (active),42%,92% (active),86.5% (active),36%,96% (active),90.5% (active)
CC1=C(C(=O)OC(C)C)C(c2ccccc2[N+](=O)[O-])C(C(=O)OC(CO[N+](=O)[O-])CO[N+](=O)[O-])=C(C)N1 (centres undefined),17%,24%,83.6% (active),30%,27%,87.7% (active),-20%,-8%,89.1% (active),2%,22%,83.9% (active),-5%,25%,87.2% (active),18%,19%,81.7% (active)
O=C1C=CC(=O)C1=Cc1ccc(Cl)c(Cl)c1,99% (active),99% (active),98.8% (active),100% (active),99% (active),98.9% (active),100% (active),98% (active),98.7% (active),100% (active),99% (active),99.2% (active),100% (active),99% (active),98.8% (active),100% (active),99% (active),99% (active)
Cn1c(CCC2(C)Cc3ccccc3C(=O)O2)cc2ccccc2c1=O (centres undefined),3%,31%,55.2%,-6%,48%,69.7%,0%,79% (active),73.9% (active),-11%,27%,28.4%,-27%,86% (active),75.3% (active),2%,48%,49%
CCN(CC)CCNc1cc(C)nc2c1ccc1c2ccc2c(NCCN(CC)CC)cc(C)nc21,-3%,96% (active),62.3%,18%,98% (active),98% (active),-3%,96% (active),54.5%,-16%,95% (active),93% (active),-2%,90% (active),96% (active),-3%,97% (active),96.4% (active)
CC(C)(C)CC(C)(C)c1ccc(Oc2ccc([N+](=O)[O-])cc2S(=O)(=O)O)cc1,-2%,21%,14.8%,-6%,-1%,0.05%,-1%,32%,64.5%,4%,-4%,-23.4%,-2%,-13%,5.45%,5%,26%,24.7%
CC(=O)O[C@@H]1[C@@H](O)[C@H]2O[C@@H]3C=C(C)CC[C@]3(CO)[C@]1(C)[C@@]21CO1,34%,93% (active),-11.2%,28%,96% (active),-22.9%,33%,95% (active),5.35%,52%,98% (active),-11.7%,13%,98% (active),9.3%,33%,95% (active),91.8% (active)
CCCCCCCCCCCCCCCCCC(=O)OC(C)CCC1CCCO1 (centres undefined),4%,-6%,26.4%,1%,0%,12.8%,5%,11%,5.9%,5%,3%,0.1%,1%,-2%,-5.95%,1%,-58%,13%
Cc1ccc(NC(=O)COC(=O)c2cccc3c(=O)c4ccccc4[nH]c23)cc1,51%,89% (active),74.8% (active),27%,80% (active),43.3%,40%,89% (active),29.6%,21%,69%,61.6%,42%,81% (active),72% (active),49%,94% (active),49.5%
Oc1ccc(C(=C(Br)c2ccccc2)c2ccc(O)cc2)cc1,98% (active),98% (active),87.7% (active),99% (active),99% (active),91.5% (active),99% (active),99% (active),85.1% (active),99% (active),99% (active),89.5% (active),99% (active),99% (active),89.3% (active),99% (active),99% (active),85.3% (active)
COc1cc(/C=C/C(=N\NC(=O)c2ccccc2)c2sc(Nc3ccc(Cl)c(Cl)c3)nc2C)ccc1O,49%,49%,91.2% (active),29%,29%,89.8% (active),52%,52%,89.7% (active),14%,14%,88.2% (active),28%,28%,90.5% (active),30%,30%,88.9% (active)

# Reference: PubChem BioAssay (NCI)
